# Assay outcomes: PubChem BioAssay, The Scripps Research Institute Molecular Screening Center
# hgDAF12 agonist: H. glycines DAF-12 receptor agonists, primary screen, cell-based, luminescence, HEK293, GAL4 fusion, UAS-luciferase. Nuclear hormone receptor DAF-12 (Heterodera glycines), GAL4 fusion. HEK293 GAL4-hgDAF12 UAS-luciferase reporter, agonist luminescence; normalized to butyrate control. activation, % at 6.8 µM. 370,000 compounds, 1.8% hits. AID 687014, 2013;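 active means activation above a cutoff set at the mean of all screened compounds plus 3 SD, cut at about 10% in these data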;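 further: 0% = DMSO wells and 100% = sodium butyrate wells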
# ssDAF12 agonist: S. stercoralis DAF-12 nuclear receptor activators, primary screen, cell-based, luminescence, HEK293, GRIP1 co-expression, lit1-tk-luc | HEK293 ssDAF-12/GRIP1 lit1-tk-luc reporter; % of 3 µM dafachronic acid response | activation, % at 6.8 µM | 370,000 compounds, 1% hits;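 active means activation above the mean over all tested compounds plus 3 SD, cut at about 0.9% in these data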;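 further: 0% = DMSO-only wells and 100% = 3 µM delta7-dafachronic acid wells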
# DAX1 inh-1: DAX1 (NR0B1) inhibitors on StAR promoter, primary screen, cell-based, luminescence, SF-1 (NR5A1), full-length DAX-1 | HEK293T StAR-luciferase reporter, SF-1/DAX-1 repression relief | inhibition, % at 6.8 µM | 370,000 compounds, 1.1% hits;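 active means inhibition above the mean over all tested compounds plus 3 SD, cut at about 3.6% in these data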;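 further: 0% = DAX-1 cells with DMSO and 100% = cells lacking DAX-1 with DMSO; higher inhibition means more luminescence from relief of DAX-1 repression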
# hcDAF-12 act: H. contortus DAF-12 nuclear receptor activators, primary screen, cell-based, luminescence, HEK293, lit1-tk-luc reporter; activation, % at 6.8 µM; 370,000 compounds, 1.4% hits; HEK293 hcDAF-12 lit1-tk-luc reporter; 0% DMSO, 100% Δ7-dafachronic acid; AID 652067, 2013;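 active means activation above the mean of all tested compounds plus 3 SD, cut at about 5.5% in these data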;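 further: 100% = response to 3 µM Δ7-dafachronic acid high control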
# DAX1 inh-2: DAX1 (NR0B1) inhibitors, primary screen, cell-based, HEK293, Gal4-DAX1, luciferase luminescence; Nuclear receptor subfamily 0 group B member 1 (Homo sapiens), P51843; HEK293 Gal4-DAX1 luciferase reporter; inhibition, % at 6.75 µM; 340,000 compounds, 0.99% hits; AID 504766, 2011;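 active means inhibition above the mean over all tested compounds plus 3 SD, cut at about 4.2% in these data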;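 further: 0% = DAX1-transfected cells with DMSO and 100% = empty-vector control cells with DMSO; inhibition shows as a rise in luminescence from relieved DAX1 repression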
# Target sequence (P51843 207-470 limits assumed): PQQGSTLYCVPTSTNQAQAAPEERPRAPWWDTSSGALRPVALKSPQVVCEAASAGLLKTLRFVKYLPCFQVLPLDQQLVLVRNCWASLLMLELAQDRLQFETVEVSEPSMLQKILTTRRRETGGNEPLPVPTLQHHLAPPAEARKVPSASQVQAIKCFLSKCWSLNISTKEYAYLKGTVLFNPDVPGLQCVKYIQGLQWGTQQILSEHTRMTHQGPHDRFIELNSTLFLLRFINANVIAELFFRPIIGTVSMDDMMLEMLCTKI
# AHR activator: AHR activators, primary screen, cell-based, luminescence, luciferase reporter, human | activation, % at 5 µM | 320,000 compounds, 2.5% hits | AID 2796, 2010 | AHR-responsive luciferase reporter cells; in the data active means activation above about 47%;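 further: 0% = vehicle wells and 100% = reference agonist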
# * marks the source's active call; other numbers are inactive results; · = no result given. Shown are actives, neighbours in structure and some others; about 5.7% of the full set was active somewhere.
SMILES,hgDAF12 agonist,ssDAF12 agonist,DAX1 inh-1,hcDAF-12 act,DAX1 inh-2,AHR activator
Cc1cc(NC(=O)c2ccc(Cl)cc2)c(C)cc1O,0,0,0,5,3,34
CN(C)c1ccc(CN(C(=O)c2cc3ccccc3oc2=O)C2CCS(=O)(=O)C2)cc1 (stereo not drawn),7,0,5.2*,2,1,4
CNc1cccc(-c2ccc(C(C)=O)s2)n1,10,-1,4.0*,0,·,·
Cc1cccc(NC(=O)n2ccc3ccc(-c4ccc5cc[nH]c5c4)cc32)c1,-4,-2,-1,-2,·,·
O=C(Nc1ccc(-c2cn3ccccc3n2)cc1)c1ccco1,12*,0,4.3*,5,2,-1
COc1ccc(OCc2cc(C(=O)N3CCN(CC4CC4)CC3)no2)c(Cl)c1,8,-1,3.6*,1,2,6
COc1ccc(OC)c(-n2c(=S)[nH]c3cc(C(=O)N4CCN(c5ccccc5)CC4)ccc3c2=O)c1,-1,-1,0,-3,0,-1
O=C(COC(=O)CC1CC2CCC1C2)Nc1ccccc1[N+](=O)[O-] (stereo not drawn),1,0,-1,2,1,20
COc1cc(NC(=O)c2cc([N+](=O)[O-])ccc2NC(=O)CNC2CCCCC2)cc(OC)c1,-4,-1,0,-2,-1,29
O=C(/C=C/c1ccccc1)Nc1cccc(C(=O)N2CCCC2)c1,4,-1,2,2,-1,·
COc1cc2c(cc1NC(=O)COC(=O)[C@@H](NC(=O)c1ccccc1)C(C)C)oc1ccccc12,-1,-1,-1,-1,-1,49*
COC(=O)C1=CC(=O)N2CCN=C2S1,1,0,0,1,·,·
NC(=O)c1ccc(NC(=S)NCc2ccco2)cc1,-1,-2,0,1,0,3
Nc1[nH]c(C(=O)c2ccccc2)c(-c2ccc(Cl)c(F)c2)c1C(=O)c1c[nH]c2ccccc12,-1,0,0,4,·,·
O=C(Nc1ccc(NC(=O)C2CCCCC2)nc1)c1ccccn1,12*,-1,0,-1,0,7
COc1ccnc(CSC(N)=Nc2cccc(C(F)(F)F)c2)c1,3,-1,1,2,-2,55*
CN1N=C2c3ccccc3CCCC2C1c1ccc(F)cc1 (stereo not drawn),2,0,0,5.6*,2,49*
CNCc1ccccc1OCC(=O)Nc1ccccc1OC,-2,-1,0,2,1,69*
COc1ccccc1C(=O)NC(=O)Cn1nc(C)c([N+](=O)[O-])c1C,4,-1,1,0,0,-1
CC(C)Nc1nnc(SC(C)C(=O)NCc2ccc3c(c2)OCO3)s1 (stereo not drawn),-2,-2,0,-2,0,-1
O=C(Nc1c(F)c(F)c(F)c(F)c1F)OC[C@@H]1CSCCS(=O)(=O)N1,2,0,3.6*,-1,·,·
Cc1ccc(C(=O)Nc2ccc(N3CCN(S(C)(=O)=O)CC3)cc2)cc1C,6,-1,0,-1,·,-1
COc1ccccc1OCCn1cc(/C=N/NC(N)=S)c2ccccc21,-5,-2,-2,-2,-1,69*
COc1c2c(nc3occc13)C(CC=C(C)C)(OC)C(O)CC2 (stereo not drawn),-3,-1,0,0,1,65*
Cc1ccc(C(=O)Cc2nc3ccccc3[nH]2)cc1,6,0,1,2,0,3
SMILES,hgDAF12 agonist,ssDAF12 agonist,DAX1 inh-1,hcDAF-12 act,DAX1 inh-2,AHR activator
Cc1nn(-c2ccccc2)c(C)c1/C=N/NC(=O)c1cnccn1,2,-1,0,3,0,28
Cc1ccc(C)c(C(O)c2ncc(-c3ccc(C(F)(F)F)cc3)[nH]2)c1 (stereo not drawn),0,-2,-1,-2,·,·
CC(C)[C@H](NC(=O)c1ccccc1)C(=O)OCC(=O)NCc1ccc(F)cc1,0,-1,-1,0,5.4*,0
CC1CCCC(C)N1CC(O)Cn1c2ccccc2c2ccccc21 (stereo not drawn),1,-2,-1,1,1,3
COc1ccc(C2CC(c3ccc4ccccc4c3)=NN2C(=O)CNC2CCCCC2)cc1 (stereo not drawn),4,-2,0,0,3,5
CC1CCN(S(=O)(=O)N2CCCC(C(=O)NCc3ccccc3Cl)C2)CC1 (stereo not drawn),-4,0,-1,-1,0,1
CCc1ccccc1Nc1nc(N)nc(COC(=O)c2cccn2C)n1,-4,-2,3,-2,0,8
O=C(Nc1nc2ccccc2[nH]1)c1ccc([N+](=O)[O-])cc1,9,-1,2,4,1,-3
CCOC(=O)CCCCC(=O)c1[nH]c(=O)[nH]c1CSc1nc(C)cc(C)n1,1,-1,0,1,-1,5
CCOc1ccc(C2N(c3cc(Cl)ccc3OC)C(=O)C3CCCN32)cc1OC (stereo not drawn),1,-2,1,-2,5.4*,7
COc1ccc(CN(CC2CCC(C(=O)O)CC2)C(=S)Nc2cc(C)ccc2C)cc1 (stereo not drawn),2,-1,0,1,-1,·
C/C(O)=C(\C#N)c1nc2ccccc2[nH]1,0,-1,0,-2,-1,9
Cc1ccccc1N(CC(=O)NC1CCCCC1)C(=O)CCCC(=O)Nc1ccccn1,-1,-1,0,-3,5.0*,0
C/C(CC(=O)Nc1cc(Cl)ccc1Cl)=N\NC(=O)c1ccccc1Br,4,-1,1,0,0,71*
Cc1cc(NS(=O)(=O)c2ccc(NC(=O)/C=C/c3ccccc3)cc2)nc(C)n1,-2,-1,1,0,1,-1
Cc1ccc(S(=O)(=O)N2CCC(C(=O)OCC(=O)N(Cc3ccccc3)C(C)C)CC2)cc1C,0,0,-1,0,1,·
Cc1sc2nc(-c3cccnc3)[nH]c(=O)c2c1-c1ccccc1,4,-2,0,-1,0,63*
Cc1nc2ccc(NC(=O)c3sccc3C)cc2s1,12*,-1,2,0,1,-3
O=c1[nH]c(CSc2nc3ccccc3s2)nc2cc(Cl)ccc12,0,-1,1,3,·,53*
O=c1c2ccccc2nc(SCCN2CCOCC2)n1CCc1ccccc1,-1,-1,-2,0,0,52*
